Screening data: PubChem BioAssay, National Center for Advancing Translational Sciences (NCATS)
The list is not random: actives were taken first. Their share in the collection is about 19%.
SARS PLP yeast = inhibitors of SARS-CoV papain-like protease in yeast. Potency, µM (titrated, usually from 32.9 µM), without a hit: at the highest dose activity, positive = growth rescue, most hits filed as activators. S. cerevisiae expressing SARS-CoV PLpro, growth rescue. actives 0.19% (n = 330,000). AID 485353; calls by dose curve; also: potency is read from the fitted curve at half-maximal effect; 0% is about no effect; nearly all actives have a fitted effect of over 55% in size
AMA1-RON2 inh = inhibitors of Plasmodium falciparum AMA1-RON2 interaction; AlphaScreen AMA1-biotinylated RON2 peptide binding; Potency, µM (series often up to 58.2 µM), for inactives: at the top dose activity change, negative = inhibition, actives largely listed as inhibitors; actives 0.2% (n = 360,000);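 also: potency is read from the fitted curve at half-maximal effect; 0% = vehicle wells and -100% = peptide control; nearly all actives have a fitted effect of over 45% in size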
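AMA1 (3D7) with his tag at 25 nM final met compounds first, then biotinylated RON2 peptide at 25 nM; detection used donor plus acceptor beads, 10 µg/mL apiece, read by AlphaScreen after 30 min at room temperature.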
Shiga toxin inh = Shiga toxin inhibition; Vero cells, Shiga toxin protein synthesis inhibition reporter; actives 9.2% (n = 290,000); inhibition, % at 38.7 µM; AID 2315; in the data active = inhibition mostly above about 28%, no sharp cut-off; inactive = mostly below about 43%; also: 0% is about no effect
CHX counter = counter-screen for Shiga toxin inhibitors: cycloheximide protein synthesis inhibition | cell reporter, cycloheximide protein synthesis inhibition counterscreen | max response, % | actives 12% (n = 300,000); in the data active = max response mostly above about 13%, no sharp cut-off; inactive = mostly below about 14%; also: read at 38.3 µM for the half of the compounds with a filed dose; 0% is about no effect
Pf growth 96h = P. falciparum growth inhibition at 96 hour, primary screen for plastid delayed-death inhibitors; Potency, µM (top dose mostly 28.7 µM), for the others: at the top dose activity change, negative = inhibition, hits mostly inhibitors; actives 6.9% (n = 320,000); P. falciparum luciferase reporter growth, 96 h; AID 504834; also: potency is read from the fitted curve at half-maximal effect; % is scaled to controls: 0 for no effect and ±100 for the full control effect
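Readout is luminescence from an integrated firefly luciferase in P. falciparum. Red cells, 2% hematocrit and 0.05% parasitemia final, were cultured with compound through two parasite generations (96 hours) at 37 C, 5% CO2.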
Pf growth 48h = P. falciparum growth inhibition at 48 hours (one generation); P. falciparum luciferase growth in erythrocytes, 48 h; Potency, µM (series often up to 28.7 µM), inactives show at the highest dose activity change, negative = inhibition, usual class: inhibitors; actives 5.9% (n = 310,000); AID 504832; also: potency is read from the fitted curve at half-maximal effect; % is scaled to controls: 0 for no effect and ±100 for the full control effect
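Luminescence readout; reporter = integrated firefly luciferase in P. falciparum. RBC culture at 2% hematocrit, 0.1% parasitemia final, 37 C/5% CO2; decreased signal taken as growth inhibition.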
Starred values were filed as active, the others as inactive; i = inactive; ? = inconclusive; . = not tested or not shown; [ ] = dose if it differs, or a comment. Unless noted, calls follow the shape of the dose curve; as a rule, active = well fitted curve in the direction sought with a large enough effect; inconclusive = small, poorly fitted or top-dose-only effect, or another doubt; inactive = no such curve, though single readings can be large; an effect the other way counts as inactive or inconclusive.

SMILES | SARS PLP yeast | AMA1-RON2 inh | Shiga toxin inh | CHX counter | Pf growth 96h | Pf growth 48h
C=C1CCN(C(CC(C)C)C(=O)NN2CCOCC2)S(=O)(=O)c2ccccc21 (stereo not drawn) | . | . | 7 | -3 | . | .
Clc1cccc(Cl)c1CNc1ccc(N2CCCC2)cc1 | -1% | ? | 85 | 20* | 20% | ?
Nc1nc2ccccc2n1CCOc1ccccc1Cl | -3% | -2% | -8 | -5 | -1% | ?
Cc1ccc(C(=O)NC(=S)NCc2cccnc2)cc1C | 14% | 2% | 14 | 13 | 9.3µM* | ?
O=S(=O)(O)NC1CCCCC1 | . | . | . | . | -28% | ?
O=C(c1ccccc1)N1CCN(CC(O)COc2cccc3ccccc23)CC1 (stereo not drawn) | 2% | -2% | . | -1 | 0% | ?
CCOC(=O)c1nn(-c2ccccc2)c(=O)c(C#N)c1C | 6% | 18% | 18 | -4 | 15µM* | .
O=C(NCc1ccccn1)c1cc(Cl)ccc1OCc1ccccc1 | -9% | 55% | 11 | 4 | 34% | ?
CC(Sc1ccc(S(=O)(=O)N2CCOCC2)cn1)C(=O)Nc1ccc(Cl)cc1Cl (stereo not drawn) | 3% | -1% | . | . | ? | 12µM*
CC(=O)Nc1ccc(NC(=O)CSc2nnc(-c3cccnc3)o2)cc1 | 2% | -2% | . | . | 28% | 37%
Cc1cc(-c2ccc(Cl)cc2)n2nc(C)cc2n1 | -4% | 19% | -6 | -2 | 10µM* | -1%
CCc1ccc(CNC(=O)c2ccc3nc(C4CCCCC4)oc3c2)nc1 | -10% | . | 33* | 46* | -6% | ?
Cc1ccc(Cn2cc(SCC(=O)Nc3nccs3)c3ccccc32)cc1 | 7% | 15% | 33 | 24* | ? | ?
O=C(c1nn2c(C(F)(F)F)cc(-c3ccccc3)nc2c1Cl)N1CCN2CCCC2C1 (stereo not drawn) | -5% | -4% | -16 | -1 | ? | ?
O=C(N1CCCCC1)N1CCN(C(c2ccccc2)c2ccccc2)CC1 | -12% | -6% | -8 | -3 | 8.3µM* | .
CCn1cc(C(=O)N[C@H](C(=O)NC(C)(C)CO)C(C)C)c(=O)c2cc3c(cc21)OCO3 | 0% | -2% | -7 | -5 | 8.3µM* | ?
Cc1c(C(=O)O)sc2nc(/C=C/c3cccc(O)c3)[nH]c(=O)c12 | -3% | -1% | 29 | -1 | -8% | -2%
Cc1ccc(/C=C/C(=O)c2ccc(C)cc2)cc1 | -21% | 1% | 83* | 68* | 13% | 76%
O=C(NC1CC1)c1cc2cc(Br)ccc2s1 | 5% | -6% | 51* | 38* | -10% | ?
CC(C)[C@H](/C=C/C[Si](C)(C)C)[C@H](C)C(O)/C=C/CCCOC(=O)C(C)(C)C (stereo partly drawn) | . | . | 1 | -5 | . | .
COC(=O)c1ccccc1NC(=O)c1cc(-c2ccco2)on1 | 1% | 9% | -4 | -1 | 19% | 15%
COc1ccc(CN(C)C[C@@H]2OCc3cnnn3CCCC(=O)N([C@H](C)CO)C[C@H]2C)cc1 | . | -4% | . | . | . | .
COc1oc(=O)c2cc(N)ccc2c1Cl | . | . | 71* | 62* | . | .
Cc1ccc(CNC(=O)c2ccc(N3CCC4(CC3)CC(c3cccc(Br)c3)=NO4)c([N+](=O)[O-])c2)cc1 | 0% | -14% | . | . | ? | ?
O=C(O)CSc1ncnc2nc[nH]c12 | 5% | -6% | -17 | -7 | -19% | .
SMILES | SARS PLP yeast | AMA1-RON2 inh | Shiga toxin inh | CHX counter | Pf growth 96h | Pf growth 48h
CC1CCN(c2ccc3nnc(CCC(=O)N4CCN(c5ccc(F)cc5)CC4)n3n2)CC1 | ? | -8% | -3 | -2 | -17% | 5.2µM*
Cc1ccc(-c2nn3c(C)nnc3c3ccccc23)cc1S(=O)(=O)NCCN1CCOCC1 | 0% | 1% | 22 | -1 | ? | ?
CCc1ccc(C(=O)N/N=C(\C)c2cccnc2)s1 | 0% | 38% | -4 | 7 | -3% | 16%
O=C1c2ccccc2S(=O)(=O)c2cc(C(=O)N(c3ccccn3)c3ccccn3)ccc21 | 4% | 88% | 25 | 0 | 1% | -14%
CCN1CCN(Cc2nc3c(c(=O)n(C)c(=O)n3C)n2Cc2cccc3ccccc23)CC1 | 4% | -2% | -6 | -4 | -22% | ?
CC1C(=O)NN=C1C(=O)N/N=C/c1ccco1 (stereo not drawn) | -2% | 16% | 48* | 53* | ? | 53%
CCOC(=O)c1c(C)c(C(=O)NCc2cccnc2)c(C)n1CC | -1% | 0% | 1 | -3 | 3.7µM* | -2%
O=C(Oc1ccc2ccccc2c1Cl)N1CCCC1 | -1% | -17% | 59* | 38* | ? | 239%
CCCNC(=O)c1ccc(N2CCC3(CC2)CC(c2cccc(Br)c2)=NO3)c(N)c1 | -24% | ? | . | . | ? | 12µM*
CN1C(=O)c2ccc(C(=O)Nc3ccc4c(c3)OCO4)cc2C1=O | 0% | -4% | 38 | 24* | 43% | 20%
CCNC(=S)N/N=C/c1c(Cl)cccc1Cl | ? | 64% | -12 | -3 | ? | 0%
COc1ccc(CNc2ccc(-c3ccccc3OC)nn2)cc1 | -16% | -15% | 26 | 22* | ? | -5%
O=C(CSc1ncnc2nc[nH]c12)c1ccc2ccccc2c1 | -18% | -17% | 42* | 33* | 5.2µM* | 22%
CSc1ccccc1NC(=O)CN(C)C(=O)Cn1c(=O)oc2ccccc21 | 0% | 6% | . | . | 6% | ?
CNC(=S)N(CCc1c(C)[nH]c2ccc(Cl)cc12)Cc1cc(OC)c(OC)c(OC)c1 | 17% | -15% | -2 | -4 | ? | ?
CCCCc1cc(=O)oc2cc(OC(C)C(=O)NCC3CCC(C(=O)O)CC3)c(Cl)cc12 (stereo not drawn) | 8% | 0% | 1 | 4 | -92% | ?
CC(=O)N1CCN=C1SCc1ccc(Cl)cc1 | 5% | -4% | 7 | -2 | -14% | 2%
COc1cccc(NC(=O)c2ccc3nc(C)sc3c2)c1 | -16% | 2% | 60* | 38* | ? | 14%
Cc1cc(S(=O)(=O)NCCC2=CCCCC2)ccc1Br | -1% | 11% | . | . | 50% | 2%
COc1ccc(C(=O)Cc2cc3ccccc3oc2=O)cc1 | 0% | 8% | 61* | 28* | 5% | 89%
Cn1ccnc1SCC(=O)Nc1ccc2ccccc2c1 | -7% | -12% | 48* | 42* | -8% | 192%
COc1ccc(-c2nc(NC(=O)C3CC(=O)N(Cc4ccco4)C3)sc2C)cc1 (stereo not drawn) | -1% | -10% | . | . | ? | 12µM*
CCOc1nc2c(c(-c3cccs3)c1C#N)Cc1ccccc1-2 | 0% | -11% | 0 | -3 | 11% | 4%
COC(=O)Cn1nnc2c(cnn2-c2ccccc2)c1=O | 0% | 3% | 53 | 25* | 64% | 20%
COc1ccc(Cl)cc1NC(=O)Nc1cnccn1 | 2% | -13% | -8 | -1 | ? | ?
CCOc1ccc(-c2nonc2NC(=O)c2ccco2)cc1 | 4% | -6% | -11 | -3 | 10µM* | 0%
